According to the supplement of paper PMC8975748:
Structures can show the parent of a compound that is named as a salt. ± gives the standard deviation of the averaged measurements.

How the values were obtained:
[1] = test system: Saccharomyces cerevisiae BY4741 SeMeCo community; test: mean cell size (pixel area) (pixels); higher = larger cells; conditions: 10 µM; 24 h; SM minimal medium
In short: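 A fluorescent Saccharomyces cerevisiae BY4741 community carrying four plasmids was used, with each plasmid complementing one auxotrophy and bearing a fluorescent marker. An overnight preculture at OD600 = 1.0 was diluted to OD600 = 0.3, and 70 µl went into 384-well plates acoustically predosed with drug (final 10 µM) in SM medium for 24 h. After paraformaldehyde fixation, cells were imaged by automated confocal microscopy and analysed in Harmony, giving the mean cell pixel area per well. Each value is the average of 3 replicates. Same SeMeCo high-content imaging drug screen: Selleck FDA-approved drugs at 10 µM, 24 h in SM medium, 384-well plates, 3 replicates.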

[2] = test system: Saccharomyces cerevisiae BY4741 SeMeCo community; test: z-score of prototroph abundance vs DMSO median; higher = larger share of this subpopulation than in DMSO controls; conditions: 10 µM; 24 h; SM minimal medium; subpopulation (auxotrophy): Prototroph
In short: (§1)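 A Saccharomyces cerevisiae BY4741 community carried four plasmids, each restoring one auxotrophy and encoding a distinct fluorescent protein. It was pre-grown overnight to OD600 1.0, diluted to 0.3, and 70 µl was added to 384-well plates acoustically predosed with library drugs (10 µM final), then grown 24 h in minimal SM medium. Cells were paraformaldehyde-fixed and imaged by automated confocal microscopy, with single-auxotroph fluorescent strains setting thresholds and autofluorescence correction. Each subpopulation's abundance was scored as a z-score against the vehicle-well median.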

[3] = test system: Saccharomyces cerevisiae BY4741 SeMeCo community; test: z-score of subpopulation abundance vs DMSO median, subpopulation auxotrophic for L; higher = larger share of this subpopulation than in DMSO controls; conditions: 10 µM; 24 h; SM minimal medium; subpopulation (auxotrophy): L
In short: as §1

[4] = test system: Saccharomyces cerevisiae BY4741 SeMeCo community; test: z-score of subpopulation abundance vs DMSO median, subpopulation auxotrophic for U; higher = larger share of this subpopulation than in DMSO controls; conditions: 10 µM; 24 h; SM minimal medium; subpopulation (auxotrophy): U
In short: as §1

[5] = test system: Saccharomyces cerevisiae BY4741 SeMeCo community; test: z-score of subpopulation abundance vs DMSO median, subpopulation auxotrophic for LU; higher = larger share of this subpopulation than in DMSO controls; conditions: 10 µM; 24 h; SM minimal medium; subpopulation (auxotrophy): LU
In short: as §1

[6] = test system: Saccharomyces cerevisiae BY4741 SeMeCo community; test: z-score of subpopulation abundance vs DMSO median, subpopulation auxotrophic for LM; higher = larger share of this subpopulation than in DMSO controls; conditions: 10 µM; 24 h; SM minimal medium; subpopulation (auxotrophy): LM
In short: as §1

[7] = test system: Saccharomyces cerevisiae BY4741 SeMeCo community; test: z-score of subpopulation abundance vs DMSO median, subpopulation auxotrophic for HM; higher = larger share of this subpopulation than in DMSO controls; conditions: 10 µM; 24 h; SM minimal medium; subpopulation (auxotrophy): HM
In short: as §1

[8] = test system: Saccharomyces cerevisiae BY4741 SeMeCo community; test: z-score of subpopulation abundance vs DMSO median, subpopulation auxotrophic for HU; higher = larger share of this subpopulation than in DMSO controls; conditions: 10 µM; 24 h; SM minimal medium; subpopulation (auxotrophy): HU
In short: as §1

[9] = test system: Saccharomyces cerevisiae BY4741 SeMeCo community; test: z-score of subpopulation abundance vs DMSO median, subpopulation auxotrophic for UM; higher = larger share of this subpopulation than in DMSO controls; conditions: 10 µM; 24 h; SM minimal medium; subpopulation (auxotrophy): UM
In short: as §1

[10] = test system: Saccharomyces cerevisiae BY4741 SeMeCo community; test: z-score of subpopulation abundance vs DMSO median, subpopulation auxotrophic for HL; higher = larger share of this subpopulation than in DMSO controls; conditions: 10 µM; 24 h; SM minimal medium; subpopulation (auxotrophy): HL
In short: as §1

[11] = test system: Saccharomyces cerevisiae BY4741 SeMeCo community; test: z-score of subpopulation abundance vs DMSO median, subpopulation auxotrophic for HLU; higher = larger share of this subpopulation than in DMSO controls; conditions: 10 µM; 24 h; SM minimal medium; subpopulation (auxotrophy): HLU
In short: as §1

[12] = test system: Saccharomyces cerevisiae BY4741 SeMeCo community; test: z-score of subpopulation abundance vs DMSO median, subpopulation auxotrophic for HLM; higher = larger share of this subpopulation than in DMSO controls; conditions: 10 µM; 24 h; SM minimal medium; subpopulation (auxotrophy): HLM
In short: as §1

[13] = test system: Saccharomyces cerevisiae BY4741 SeMeCo community; test: z-score of subpopulation abundance vs DMSO median, subpopulation auxotrophic for HUM; higher = larger share of this subpopulation than in DMSO controls; conditions: 10 µM; 24 h; SM minimal medium; subpopulation (auxotrophy): HUM
In short: as §1

[14] = test system: Saccharomyces cerevisiae BY4741 SeMeCo community; test: z-score of subpopulation abundance vs DMSO median, subpopulation auxotrophic for LUM; higher = larger share of this subpopulation than in DMSO controls; conditions: 10 µM; 24 h; SM minimal medium; subpopulation (auxotrophy): LUM
In short: as §1

[15] = test system: Saccharomyces cerevisiae BY4741 SeMeCo community; test: z-score of subpopulation abundance vs DMSO median, subpopulation auxotrophic for H; higher = larger share of this subpopulation than in DMSO controls; conditions: 10 µM; 24 h; SM minimal medium; subpopulation (auxotrophy): H
In short: as §1

[16] = test system: Saccharomyces cerevisiae BY4741 SeMeCo community; test: z-score of subpopulation abundance vs DMSO median, subpopulation auxotrophic for HLUM; higher = larger share of this subpopulation than in DMSO controls; conditions: 10 µM; 24 h; SM minimal medium; subpopulation (auxotrophy): HLUM
In short: as §1

Structure (SMILES) | mean cell size [1] | z-score of prototroph abundance [2] | z-score of subpopulation abundance [3] | z-score of subpopulation abundance [4] | z-score of subpopulation abundance [5] | z-score of subpopulation abundance [6] | z-score of subpopulation abundance [7] | z-score of subpopulation abundance [8] | z-score of subpopulation abundance [9] | z-score of subpopulation abundance [10] | z-score of subpopulation abundance [11] | z-score of subpopulation abundance [12] | z-score of subpopulation abundance [13] | z-score of subpopulation abundance [14] | z-score of subpopulation abundance [15] | z-score of subpopulation abundance [16]
O=C1CN(/N=C/c2ccc(-c3ccc([N+](=O)[O-])cc3)o2)C(=O)N1 [Dantrolene sodium] | 12.4 ± 0.18 | 2.09 | 2.03 | -3.65 | -2.49 | 1.59 | 0.62 | -3.33 | -2.91 | 1.35 | -0.91 | 1.18 | -2.36 | -0.73 | – | –
CO[C@@]1(NC(=O)C(C(=O)O)c2ccc(O)cc2)C(=O)N2C(C(=O)O)=C(CSc3nnnn3C)CO[C@@H]21 (some centres not stated) [Latamoxef sodium] | 12.7 ± 0.16 | 0.35 | -0.05 | -0.29 | -0.08 | -0.29 | -0.22 | 0 | -0.41 | -0.07 | 0.4 | 0.83 | -0.43 | – | 0.8 | 0.61
COC(=O)C1=C(C#N)NC(C)=C(C(=O)OC(C)C)C1c1cccc([N+](=O)[O-])c1 (configuration not stated) [Nilvadipine] | 12.6 ± 0.18 | 0.22 | -0.93 | – | -1.37 | -0.12 | 1.37 | -1.66 | -0.73 | – | -0.56 | 2.28 | -0.21 | -0.7 | 1.45 | 0.19
O=c1[nH]cc(F)c(=O)[nH]1 [Fluorouracil (5-Fluoracil, 5-FU)] | 13.9 ± 0.2 | -10.5 | -0.27 | 0.26 | 0.59 | 0.7 | – | 8.79 | – | 6.71 | 10.4 | 22.3 | 12.3 | 3.63 | 13.4 | 22.5
Fc1ccc([C@@H]2CCNC[C@H]2COc2ccc3c(c2)OCO3)cc1 [Paroxetine HCl] | – | 0.34 | -0.43 | 0.75 | -0.16 | -0.61 | -0.49 | -1.01 | -0.16 | 0.14 | -0.09 | 0.16 | -0.39 | -1.08 | 0.09 | 0.06
CCOC(=O)OC(C)OC1=C(C(=O)Nc2ccccn2)N(C)S(=O)(=O)c2ccccc21 (configuration not stated) [Ampiroxicam] | 12.3 ± 0.37 | 0.81 | -0.1 | -0.79 | -0.67 | 0.15 | -0.5 | -0.62 | 0.08 | -0.64 | -0.83 | -0.4 | -0.48 | – | -0.19 | -0.78
Cc1cc(NS(=O)(=O)c2ccc(N)cc2)no1 [Sulfamethoxazole sodium] | 12.3 ± 0.35 | -0.28 | -0.95 | 0.7 | 0.09 | -1.48 | – | 0.96 | 1.33 | -1.13 | -1.18 | -0.73 | 1.03 | -0.34 | -0.82 | -0.74
CN(C)CCCN1c2ccccc2Sc2ccc(Cl)cc21 [Chlorpromazine HCl] | 12.3 ± 0.24 | – | -0.35 | 0.63 | -0.32 | 0.96 | 0.19 | -0.02 | 0.5 | -0.55 | -0.85 | 0.11 | 0.9 | 0.52 | -0.33 | –
C#CCN[C@@H]1CCc2ccccc21 [Rasagiline Mesylate] | 12.49 ± 0.065 | 0.23 | 1.22 | -0.4 | 0.5 | 0.42 | -0.43 | -0.74 | -0.05 | 0.37 | 0.21 | -0.04 | -0.47 | – | 0.22 | 0.44
Nc1ccc(S(=O)(=O)Nc2ccccn2)cc1 [Sulfapyridine] | 12.2 ± 0.13 | 0.95 | -0.23 | -0.03 | -0.25 | – | -0.46 | -0.55 | -0.75 | -0.68 | -0.45 | -0.9 | -0.97 | -0.73 | -0.9 | -0.89
Nc1nc(N)c2nc(-c3ccccc3)c(N)nc2n1 [Triamterene] | 12.6 ± 0.17 | 3.28 | 3.9 | -8.02 | -7.06 | – | 3.53 | -7.52 | -9.3 | 3.45 | -3.55 | 2.07 | -6.05 | -4.47 | 2.44 | -1.58
COc1cccc2c1C(=O)c1c(O)c3c(c(O)c1C2=O)C[C@@](O)(C(=O)CO)C[C@@H]3O[C@H]1C[C@H](N)[C@H](O[C@@H]2CCCCO2)[C@H](C)O1 [Pirarubicin] | 12.3 ± 0.17 | 2.14 | 0.11 | 5.25 | 4.15 | -3.84 | -5.17 | – | -3.46 | 0.37 | 2.71 | -1.27 | -1.83 | -0.26 | -1.05 | 1.36
O=C(Cn1cnnn1)N[C@@H]1C(=O)N2C(C(=O)O)=C(CSc3nncs3)CS[C@H]12 [Ceftezole sodium] | 12.31 ± 0.087 | -0.69 | -0.77 | – | 0.2 | 0.18 | -0.19 | 0.45 | 0.35 | 0 | 0.11 | 0.32 | -0.02 | 0.36 | -0.94 | 0.82
Cc1[nH]c(=O)c(C#N)cc1-c1ccncc1 [Milrinone] | 12.4 ± 0.18 | 1 | -0.03 | 0.34 | -0.56 | -0.5 | -0.67 | -0.62 | -0.1 | -0.41 | -0.86 | -0.75 | -1.04 | -0.06 | -0.52 | -1.21
